PubChem BioAssay (NCI)
Compounds without any hit were thinned out: in the full panel of roughly 83,000, 20% have a hit.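 Cells were grown in 96-well plates and exposed to the test compound at a single concentration for 48 hours; results are reported as percent growth, with values below 10 considered active.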 Values without a mark were called inactive. Active and inactive are the calls of the source.

Tests used:
Assay in all cases: NCI-60 one-dose screen, 48 h (100 = growth as untreated, 0 = no growth, -100 = all killed)
Details in all cases: 10 µM unless noted
HT29 colon = test system: HT29 colon
SNB-75 CNS = test system: SNB-75 CNS
SNB-19 CNS = test system: SNB-19 CNS
U251 CNS = test system: U251 CNS
PC-3 prostate = test system: PC-3 prostate
SK-MEL-5 melanoma = test system: SK-MEL-5 melanoma
UACC-62 melanoma = test system: UACC-62 melanoma
LOX IMVI melanoma = test system: LOX IMVI melanoma
SK-MEL-28 melanoma = test system: SK-MEL-28 melanoma

Compound | growth (HT29 colon) | growth (SNB-75 CNS) | growth (SNB-19 CNS) | growth (U251 CNS) | growth (PC-3 prostate) | growth (SK-MEL-5 melanoma) | growth (UACC-62 melanoma) | growth (LOX IMVI melanoma) | growth (SK-MEL-28 melanoma)
C=CCc1c2c(c(OC)c3ccoc13)C(=O)/C(=C/c1ccccc1OC)O2 | 44.6% | 35.8% | 73% | 46.2% | 55.2% | 98% | 46.4% | 38.3% | 81.1%
Cn1cc(-c2csc(-c3ccc(Cl)cc3)n2)c2cccnc21 | -70.3% [100 µM] (active) | -82.5% [100 µM] (active) | -41.8% [100 µM] (active) | 4.92% [100 µM] (active) | -16.7% [100 µM] (active) | -86.9% [100 µM] (active) | -38.5% [100 µM] (active) | 1.66% [100 µM] (active) | -63.9% [100 µM] (active)
N#Cc1cnc(NCCc2ccncc2)nc1-n1cnc2ccccc21 | 49% | 82.6% | 94.7% | 58.7% | 64.1% | 79.8% | 48.5% | 41.2% | 80.9%
O=C1Nc2ccccc2/C1=C\c1nc(-c2ccccc2F)n2ccccc12 | 11.6% | -68.2% (active) | 45.8% | -3.26% (active) | 44.1% | 37.8% | 38.8% | 13.6% | 69.3%
O=[N+]([O-])c1ccc(-c2nc(N3CCOCC3)c3c4c(sc3n2)CCCC4)cc1 | 94.8% | 76.6% | 115% | 102% | 101% | 94.1% | 85.1% | 86% | 111%
Cc1c(-n2nnc(-c3nc4ccccc4s3)c2N)c(=O)n(-c2ccccc2)n1C | 100% | 83.1% | 99.9% | 101% | 98.2% | 99.6% | 93.3% | 93.1% | 111%
C/C(=N/O)c1ccc(F)cc1 | 16.5% | 123% | 87.8% | 83.2% | 75.5% | 89.2% | 78.3% | 69.5% | 126%
COc1ccc(-c2cn(-c3cc(OC)c(OC)c(OC)c3)c(=O)n2C(C)=O)cc1 | 85.4% | 88.3% | 92.9% | 97.6% | 105% | 94% | 84.2% | 95.5% | 103%
O=S(=O)(Nc1ccccc1)c1ccc(C2CC3(Cl)C(Cl)=C(Cl)C2(Cl)C3(Cl)Cl)cc1 (stereo not given) | 35.2% | 69.6% | 77.6% | 39.8% | 13.5% | 60.7% | 43.6% | 39% | 68.3%
COc1ccc(C(c2cc(OC)c(OC)c(OC)c2)N2CCN(c3ccccc3)CC2)cc1 (stereo not given) | 63.5% | 90.2% | 84.1% | 96.4% | 73.3% | 85.2% | 55.2% | 87.3% | 84.5%
CCCCC(=O)Nc1ncc(Cc2ccc(Cl)cc2)s1 | – | 46.5% | 77.2% | 65.6% | 80.9% | 80.3% | 49.6% | 64.8% | 74.2%
O=C(Cn1c(-c2ccc([N+](=O)[O-])cc2)nc2ccccc21)NNC(=O)c1cccnc1 | 77.2% | 53.3% | 86.5% | 77.9% | 69% | 83.8% | 66.2% | 65.3% | 108%
N#Cc1c(-c2ccccc2)cc(-c2ccccc2)n(CCCCCC(=O)Nc2ccccc2N)c1=O | 43.7% | 32.2% | 68.2% | 61.2% | 43.7% | 21.2% | 65.5% | 26.2% | 80.5%
N#CC1CCc2c(c(-c3cn[nH]c3C(F)(F)F)nc3c(F)cc4[nH]ncc4c23)C1 (stereo not given) | 42.1% | -4.91% (active) | 32.7% | 28.9% | 43.6% | – | 8.91% (active) | 17.1% | 24.9%
O=C1/C(=C/c2ccc(Cl)cc2)COc2ccc(O)cc21 | 15.3% | 84.5% | 82.1% | 44.9% | 69.8% | 96.8% | 78.1% | -42.6% (active) | 96.8%
CNC(=O)c1cc(Oc2ccc3c(c2)sc2nc(-c4cc(OC)c(OC)c(OC)c4)cn23)ccn1 | 65.3% | 50.3% | 82.2% | 61.9% | 34.3% | -13.9% (active) | 44.5% | 58% | 63.5%
CCOC(=O)c1cnc2ccccc2c1Cl | 101% | 78.2% | 99.2% | 102% | 90.9% | 88.1% | 95.2% | 86.2% | 103%
OCCOCCN(Cc1ccccn1)Cc1cc(I)cc(I)c1O | 98.5% | 99.9% | 94.7% | 83.5% | 75.5% | 93.9% | 94.8% | 62.3% | 95.4%
